Among all 1,200 compounds or so, fewer than 10 were called active. Calls follow the shape of the dose curve; as a rule, active = well fitted curve in the direction sought with a large enough effect; inconclusive = small, poorly fitted or top-dose-only effect, or another doubt; inactive = no such curve, though single readings can be large or run the other way. The list is a sample of the results.
Each compound was assayed against Transcriptional regulator ERG (Homo sapiens) (UniProt P11308) (assay: qHTS for Small Molecule Inhibitors of the ERG Ets/DNA interaction: TR assay against cherry picks). Conditions: ERG Ets domain-DNA fluorescence polarization, Texas red probe; series mostly up to 154 µM; activity change, negative = inhibition: at the top concentration.
Description: The Ets family of proteins is a family of ~30 conserved transcription factors defined by the presence of an ~85 amino acid domain referred to as the Ets domain, which mediates sequence-specific DNA binding to a core DNA element GGAA/T.The Ets family member ERG has been linked to several neoplasms. […] More extensive studies of the effects of over-expression of ERG in prostate cells have recently been carried out and have shown that over-expression of ERG results in increased invasion. […] We will carry out a high throughout screen to identify inhibitors of the interaction between ERG and DNA using a fluorescence polarization (FP) assay with a His-tagged ERG Ets domain and fluorescently-labeled DNA probes to develop small molecule inhibitors of this interaction as probes to test this hypothesis and lay the groundwork for the development of targeted therapies against ERG. This is the confirmation against the cherry picks in theprimary screening assay. NIH Molecular Libraries Probe Production Network [MLPCN] NIH Chemical Genomics Center [NCGC] Grant: NS066464 PI Name: John Bushweller, University of Virgina
1.5 ul of protein solution (1 uM ERG domain in 300mM KCl, 50mM Tris-HCl, 1mM EDTA, 1mM DTT, pH 7.5); 20 nl Control plate and compound library plate; 1.5 ul mixture of 5 nM Fluorescein-DNA and 100nM Texas-615-DNA solution in same buffer as above solution; measure fluorescence polarization sequentially for fluorescein (Excitation = 480 nm, Emission = 535s, 535p nm) and Texas red (Excitation = 555 nm, Emission = 632s, 632p nm).
Also: % of control where 0% means no effect.

Sequence of Transcriptional regulator ERG (Homo sapiens) (P11308 whole entry, looked up, the tested form may be a part): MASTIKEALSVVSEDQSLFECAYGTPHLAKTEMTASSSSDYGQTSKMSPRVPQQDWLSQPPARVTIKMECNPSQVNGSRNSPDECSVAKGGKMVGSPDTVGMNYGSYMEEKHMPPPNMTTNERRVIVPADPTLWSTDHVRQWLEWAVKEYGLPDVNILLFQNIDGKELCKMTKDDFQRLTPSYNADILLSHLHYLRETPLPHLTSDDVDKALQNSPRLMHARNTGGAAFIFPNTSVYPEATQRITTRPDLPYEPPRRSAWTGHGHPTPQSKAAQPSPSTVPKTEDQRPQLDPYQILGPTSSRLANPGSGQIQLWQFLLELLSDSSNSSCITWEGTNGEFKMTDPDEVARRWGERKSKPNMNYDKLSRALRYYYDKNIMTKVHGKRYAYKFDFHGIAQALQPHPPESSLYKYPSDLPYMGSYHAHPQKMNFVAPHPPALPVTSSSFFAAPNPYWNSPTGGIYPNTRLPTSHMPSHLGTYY

Activity change, negative = inhibition, inactive:
COc1ccc(CN2CCC(C(=O)N3CCCC(C)C3)CC2)cc1OC (configuration not stated) 8.66%, Cc1ccc(NS(=O)(=O)c2cc(Br)cnc2N)c(Cl)c1 -14.9%, CCOc1cc(S(=O)(=O)n2ccc(C)n2)ccc1Br 10.8%, COc1ccc(NC(=O)C2CC(=O)n3c(nc4ccccc43)N2)cc1 (configuration not stated) 10.4%, COc1ccc(OC)c(NC(=O)c2cccc(NC(=O)c3ccccc3)c2)c1 4.7%, COc1ccc(CNCCC2(C(C)C)CCOC(C)(C)C2)cc1 (configuration not stated) 5.23%, O=C(NCCCN1CCOCC1)c1ccc(CSc2ccc(Cl)cc2)cc1 -2.11%, O=C(CN1C(=O)CS/C1=C\c1nc(-c2ccc(Cl)cc2)cs1)Nc1cccnc1Cl 4.61%, NCCNc1ccc2nnnn2n1 6.05%, CCN(CC)S(=O)(=O)c1cccc(-c2nc3n(n2)Cc2ccccc2-3)c1 17%, O=C(COc1ccc(-c2ccccc2)cc1)N1CCN(C(=O)c2cccs2)CC1 -5.14%, Cc1cc(/C=C(\C#N)C(=O)Nc2ccccc2)c(C)n1-c1ccc(C(=O)O)cc1 -0.126%, Cc1ccc(C=Nc2cccnc2N)cc1 44%, CC(C)C1NC(=S)N(Cc2ccccc2)C1=O (configuration not stated) -0.239%, Cc1nc2ccccc2c(=O)n1NC(=O)c1cccnc1Cl -1.27%, COc1ccc(CCn2c(C)cc(C(=O)COC(=O)c3cnc(C)cn3)c2C)cc1 -8.89%, CCC(CC)COC(=O)C(C#N)c1nc2ccccc2nc1N1CCN(CC)CC1 (configuration not stated) -11.9%, CCc1ccccc1N(CC(=O)NCc1ccco1)C(=O)CCC(=O)Nc1ccccn1 -0.223%, COc1ccc(NC(=O)CSCC(=O)N(C)Cc2cccc(OC)c2OC)cc1 1.32%, CN(C)c1ccc2c3c(ccc(N(C)C)c13)C(=O)OC2 3.2%, COc1ccc(NC(=S)NCc2ccc3c(c2)cc(C)n3C)cc1 -0.43%, Cc1cc2cc(CNC(=O)c3ccc(S(=O)(=O)N4CCCCC4)cc3)ccc2n1C 20.1%, COc1cc(OC)c(N(C)S(=O)(=O)c2cccc(C(=O)NC(C)C3CC4CCC3C4)c2)cc1Cl (configuration not stated) -3.28%, Nc1nc(Cl)c2ncn(C3OC(CO)C(O)C3O)c2n1 (configuration not stated) 0%, CC(C)(C)c1ccc(OCC(=O)Nc2cccc(S(=O)(=O)NC3=NCCCCC3)c2)cc1 4.64%, CCc1nc2ccccc2c(C(=O)NCc2ccccc2)c1C -5.65%, COC(=O)c1cc(NC(=O)c2c(Cl)cnn2C)cc(C(=O)OC)c1 -8.91%, O=C(CC(c1ccccc1)c1cc(Cl)ccc1O)NCCCN1CCOCC1 (configuration not stated) 4.28%, Cc1cccc(N2C(=O)CC(Cn3nc(C)cc3C)C2=O)c1 (configuration not stated) 3.34%, CC1=CC(=O)C(C(C)C)=C/C1=C(\c1cc(C(C)C)c(OP(=O)(O)O)cc1C)c1ccccc1C(=O)O -2.93%, Nc1c(C(=O)O)cnn1-c1ccccc1 -3.42%, OC(Cn1cnnc1)c1ccccc1 (configuration not stated) 3.72%, COc1ccccc1NS(=O)(=O)c1cc(C(=O)N2CCCC2)ccc1C 6.04%, COc1ccc(-c2nc3n(n2)C(c2ccccc2OC)C(C(=O)Nc2cccnc2)=C(C)N3)cc1 (configuration not stated) -20.2%, COc1ccc2c(CCNC(=O)/C=C/c3ccc(OC)c(OC)c3)c[nH]c2c1 1.82%, O=C(/C=C/c1ccc([N+](=O)[O-])cc1)NCc1ccco1 2.4%, CC1(C)C2CCC1(CS(=O)(=O)N1CCC(C(N)=O)CC1)C(=O)C2 (configuration not stated) 18.6%, CC(C)CNC(=O)CCc1nc(-c2ccccc2)no1 -4.45%, COc1ccc(N/C=C(\C(C)=O)c2ccc(OC)c(OC)c2)cc1OC 1.84%, O=C(CNC(=S)N(CCCN1CCOCC1)Cc1cccs1)NC1CCCCC1 2%, O=C(COc1ccc(F)cc1)Nc1nnc(-c2ccncc2)s1 -8.56%, COc1ccc(CCCC(=O)Nc2cc(C)ccc2OC)cc1 1.5%, CCOC(=O)C1CCCN(C(=O)c2nn(-c3ccc(C)cc3)c(=O)n(C)c2=O)C1 (configuration not stated) -21.4%, O=[N+]([O-])c1ccc(S(=O)(=O)N/N=C/c2ccsc2)cc1 -10.2%, O=C(Nc1ccc(N2CCOCC2)cc1)c1ccc2nc(-c3ccco3)c(-c3ccco3)nc2c1 -17%, CCn1c(=O)cc(OCC(=O)Nc2ccccc2C#N)c2ccccc21 -0.687%, CCOC(=O)C(=O)c1c(-c2ccccc2)nc2ccccn12 -0.0707%, O=C(NCC(=O)N(c1ccccc1)C(C(=O)NC1CCCCC1)c1cccnc1)c1ccco1 (configuration not stated) 1.05%, C[C@H](CO)N1C[C@H](C)[C@@H](CN(C)CC2CC2)Oc2c(NC(=O)C3CC3)cccc2C1=O 1.57%, CCOc1ccccc1C1CC(c2ccc(Br)cc2)Nc2nc(N)nn21 (configuration not stated) -19.2%, COc1ccc(/C=C/C(=O)Nc2c(C(=O)O)[nH]c3ccccc23)cc1OC -17.3%, COc1ccc(-c2noc(Cn3c(=O)c4ccccc4n(CC(=O)Nc4cccc(C(F)(F)F)c4)c3=O)n2)cc1 12.9%, COCCNC(=O)CSc1nc2ccccc2c(=O)n1-c1cccc(OC)c1 -10.6%, CCCCSc1cc(=O)n(-c2ccccc2)nc1C(=O)OCC -3.95%, COc1c2c(c(CCC(=O)O)c3c1C=CC(C)(C)O3)OC(C)(C)C=C2 0.0019%, CC1Cc2ccccc2N1CC(=O)Nc1ccc2c(c1)OCO2 (configuration not stated) -2.39%, CCC(C)NCCCOc1ccc(C)cc1OC (configuration not stated) -4.22%, CCc1ccc(S(=O)(=O)NC2CC(C)(C)NC(C)(C)C2)cc1 -5.64%, Cc1cc2nc(-c3ccc[nH]c3=O)n(Cc3ccccc3F)c2cc1C -0.252%, COc1ccc(OCCN2CCN(C(=O)c3ccc(OC(F)F)c(OC)c3)CC2)cc1 0.86%, COc1ccc(C(=O)N(C)Cc2ccc(C)o2)cc1OC1CCN(C(C)C)CC1 1.33%, COC(=O)C(CSCc1ccccc1)NC(=O)CSc1nc(N)cc(=O)[nH]1 (configuration not stated) 0.742%, COc1ccc2cc(CO)c(Cl)nc2c1 4.04%, Cc1cccc(-c2cnn(-c3cccc([N+](=O)[O-])c3)c2N)c1 -15.3%, CC(=O)Nc1ccc(SCC(=O)N(C)C2CCS(=O)(=O)C2)cc1 (configuration not stated) -0.814%, CC(C)=CCOc1ccc2ccc(=O)oc2c1 -0.682%, CCOC(=O)COc1ccc(/C=C2/C(=O)NN(c3ccc(F)cc3)C2=O)cc1OC 4.26%, Cc1ccc(-c2nnn(CC(=O)N(c3ccccc3)C(C(=O)NCC3CCCO3)c3ccc(F)cc3)n2)o1 (configuration not stated) -5.14%, Cc1ccc(CNC(=O)COc2ccc(S(=O)(=O)N3CCCC3)cc2)cc1 0.765%, O=C(OCCOCCN=C1NS(=O)(=O)c2ccccc21)c1ccccc1Br 4.92%, CC(=O)Nc1ccc(NC(=O)Cn2c(=O)n(-c3ccccc3)c(=O)c3oc4ccccc4c32)cc1 0.864%, COc1ccc(C(=O)n2nc(C)c(Br)c2C)cc1OC 1.94%, N#Cc1c(C(F)(F)F)cc(-c2cccs2)nc1SCC(=O)Nc1cccc(Br)c1 5.95%, N#CCCN(C(=S)NC(=O)C1CCCCC1)c1ccccc1F -3.69%, Cc1ccc2c(COC(=O)c3ccccc3Br)cc(=O)oc2c1 -0.0577%, COc1ccc(NC(=O)NCc2ccccn2)c(OC)c1 -2.62%, O=C(c1ccccc1)c1ccc[nH]1 -4.34%, Cc1ccc([N+](=O)[O-])c2c1C(N1CC(C)OC(C)C1)C(C)(C)O2 (configuration not stated) 5.79%, COc1ccccc1NC(=O)Cn1c(=O)n(CCC(=O)NCC2CCCO2)c(=O)c2cc(OC)c(OC)cc21 (configuration not stated) 0.0258%, Clc1ccc(-c2csc(N/N=C/c3ccco3)n2)cc1 -19.8%, CCOC(=O)CC1COCCN1Cc1cn[nH]c1-c1cc(OC)c(OC)c(OC)c1 (configuration not stated) 5.39%, COc1cc(C(=O)Nc2ccc(Cl)c([N+](=O)[O-])c2)cc(OC)c1OC -8.44%, COc1cccc2c1C(=N)c1c(O)c3c(c(O)c1C2=O)CC(O)(C(C)=O)CC3OC1CC(N)C(O)C(C)O1 (configuration not stated) 10.9%, O=C(NCc1cccc(Cl)c1)c1ccncc1 -9.86%, Cc1cccc(C)c1NC(=O)C1(N2C(=O)CC2c2ccccc2)CCCCC1 (configuration not stated) 0.216%, CC1(C)CC2CC(C)(CN2C(=O)c2ccc([N+](=O)[O-])cc2)C1 (configuration not stated) 0.742%, CN(C)c1nc(N)nc(Cn2nnc(-c3ccc(C(F)(F)F)cc3)n2)n1 3.53%, CC(NC(=O)c1cn(C)c2ccc(S(=O)(=O)N3CCCC3)cc2c1=O)c1ccccc1 (configuration not stated) -1.61%, Cc1[nH]c(=O)[nH]c(=O)c1/C=N/NC(=O)[C@H](C)N 2.01%, CCOC(=O)N1CCC(NC(=O)CSCc2nc(-c3ccc(OCC)cc3)oc2C)CC1 -9.6%, CC(C)(O)CN(CCCNC(=S)Nc1ccccc1)C(=S)Nc1ccccc1 -0.187%, S=c1[nH]nc(CSCCOc2ccccc2)o1 -12.2%, Cn1c(CO)cnc1SCc1ccc(F)cc1 18.1%, COc1ccc(CNC(=O)c2cccnc2SC)cc1OC -8.6%, Cc1cc(C)c2c(N)c(C(=O)c3ccc(Cl)cc3)sc2n1 5.05%, CCC1Oc2ccccc2N(CC(=O)NC2CC2)C1=O (configuration not stated) -0.665%, Oc1c(Cl)cc(Oc2cc(Cl)c(O)c(CN3CCOCC3)c2)cc1CN1CCOCC1 -6.09%, COc1ccc(S(=O)(=O)NCCNC(=O)N2CCOCC2)cc1 3.17%, O=C(CCNC(=O)c1ccccc1Cl)NCCCSc1ccccc1 3.19%, Cn1c(CNC(=O)c2cccs2)n[nH]c1=S 5.98%, CCCCC1=NN(C(=O)c2ccco2)C(O)(C(F)(F)F)C1 (configuration not stated) -2.3%, CCC(=O)N1CCN(c2nc3ccc(Br)cc3s2)CC1 2.3%

Reference: PubChem BioAssay AID651803 (National Center for Advancing Translational Sciences (NCATS), 2012)
